Assay results as given in PubChem BioAssay (NCATS).
A number with no mark means an inactive call. Results filed as inconclusive are left out. Activity calls are given as the source filed them. Unless noted, the call rests on the fitted dose curve; in most records, active means well fitted curve in the direction sought with a large enough effect; inconclusive means small, poorly fitted or top-dose-only effect, or another doubt; inactive means no such curve, though single readings can be large; an effect the other way counts as inactive or inconclusive.

tested on: not listed separately; test: qHTS for Inhibitors of Cell Surface uPA Generation: Validation Assay (AID 493164); settings: mouse cells, plasminogen activation; series mostly up to 38.3 µM; activity change: at the top concentration;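 further: RAW 264.7 macrophage cells exposed to compound for 18 h; 0% is about no effect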
Outline: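 RAW 264.7, 4000 cells/well, o/n plating; cpd 7-pt 1:5 dilution 2.45 nM–38.3 uM final; 18 h, 37 C/5% CO2; ATP-Lite, 5 s luminescence exposure.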

Structure (SMILES)	activity change [%]
CC(=O)O[C@]1(C(C)=O)CC[C@H]2[C@@H]3C=C(Cl)C4=CC(=O)[C@@H]5C[C@@H]5[C@]4(C)[C@H]3CC[C@@]21C	-0.182
CCn1cc(C(=O)O)c(=O)c2ccc(C)nc21	-0.647
CCCCCN(C)CCC(O)(P(=O)(O)O)P(=O)(O)O	-0.915
COc1ccc(Cc2nccc3cc(OC)c(OC)cc23)cc1OC	0.584
CC1(C)CCC2=C(O1)c1ccccc1C(=O)C2=O	1.5
O=C(NCCN1CCOCC1)c1ccc(Cl)cc1	0.0573
C[N+](C)(C)CC(=O)O	-0.0097

biological target: Peptidyl-prolyl cis-trans isomerase NIMA-interacting 1 (Homo sapiens) (UniProt Q13526); test: qHTS Validation Assay to Find Inhibitors of Pin1 (AID 504536; active means well fitted inhibition curve with a large enough effect in the polarisation, with a control signal flat, not every such curve was filed as active; the % refers to the polarisation;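 further: 0% = full Pin1 enzyme wells and -100% = no-enzyme wells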); settings: Pin1 fluorescence polarization peptide binding assay; series mostly up to 57.5 µM; activity, negative = inhibition: at the top concentration
Outline: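 Fluorescence polarization competition: compounds (titration) displace HiFluor-488-labeled Pin1-1b peptide from Pin1 (0.3 uM final) in pH 7.5 HEPES buffer with DTT, 10 min at room temperature; %Activity normalized to no-enzyme wells, curves fitted.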

Chain of Peptidyl-prolyl cis-trans isomerase NIMA-interacting 1 (Homo sapiens) (Q13526 whole entry, looked up): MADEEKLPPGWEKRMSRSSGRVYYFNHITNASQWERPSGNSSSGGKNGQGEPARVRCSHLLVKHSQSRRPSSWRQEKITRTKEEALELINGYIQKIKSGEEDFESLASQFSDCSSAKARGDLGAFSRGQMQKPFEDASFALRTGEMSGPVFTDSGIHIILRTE

Structure (SMILES)	activity, negative = inhibition [%]
CC(=O)O[C@]1(C(C)=O)CC[C@H]2[C@@H]3C=C(Cl)C4=CC(=O)[C@@H]5C[C@@H]5[C@]4(C)[C@H]3CC[C@@]21C	0.691
CCn1cc(C(=O)O)c(=O)c2ccc(C)nc21	-3.83
CCCCCN(C)CCC(O)(P(=O)(O)O)P(=O)(O)O	-5.3
COc1ccc(Cc2nccc3cc(OC)c(OC)cc23)cc1OC	0.86
O=C(NCCN1CCOCC1)c1ccc(Cl)cc1	1.13
C[N+](C)(C)CC(=O)O	-7.37

biological target: Phosphoglycerate kinase, glycosomal (Trypanosoma brucei brucei) (UniProt P07378); test: qHTS Validation Assay to Find Inhibitors of Phosphoglycerate Kinase (AID 504547); settings: enzymatic PGK inhibition, coupled luminescence read-out; series mostly up to 57.5 µM; activity, negative = inhibition: at the top concentration;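 further: control wells lack PGK and mark full inhibition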
Outline: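 PGK activity was coupled to GAPDH (100nM final), which generates the unstable substrate 1,3-bisphosphoglycerate in-well. Reactions ran 60 minutes at room temperature in 100mM TEA pH 7.6, 5mM MgCl2, 0.01% Tween-20, then Kinase-Glo Plus luminescence was read.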

Chain of Phosphoglycerate kinase, glycosomal (Trypanosoma brucei brucei) (P07378 whole entry, looked up): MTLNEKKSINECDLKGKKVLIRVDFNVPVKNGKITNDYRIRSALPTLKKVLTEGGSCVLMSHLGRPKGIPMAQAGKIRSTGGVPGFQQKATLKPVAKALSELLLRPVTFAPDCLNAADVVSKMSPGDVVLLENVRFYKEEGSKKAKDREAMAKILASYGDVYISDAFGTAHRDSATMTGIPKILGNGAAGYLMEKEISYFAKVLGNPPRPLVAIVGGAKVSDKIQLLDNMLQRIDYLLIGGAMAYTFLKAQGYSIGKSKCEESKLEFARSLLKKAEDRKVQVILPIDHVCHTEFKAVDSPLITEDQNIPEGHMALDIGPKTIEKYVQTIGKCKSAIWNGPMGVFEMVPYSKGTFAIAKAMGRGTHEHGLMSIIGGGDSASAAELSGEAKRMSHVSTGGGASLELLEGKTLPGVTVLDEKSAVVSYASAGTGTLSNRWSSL

Structure (SMILES)	activity, negative = inhibition [%]
CC(=O)O[C@]1(C(C)=O)CC[C@H]2[C@@H]3C=C(Cl)C4=CC(=O)[C@@H]5C[C@@H]5[C@]4(C)[C@H]3CC[C@@]21C	3.07
CCn1cc(C(=O)O)c(=O)c2ccc(C)nc21	12
CCCCCN(C)CCC(O)(P(=O)(O)O)P(=O)(O)O	-2.98
COc1ccc(Cc2nccc3cc(OC)c(OC)cc23)cc1OC	7.6
O=C(NCCN1CCOCC1)c1ccc(Cl)cc1	3.62
C[N+](C)(C)CC(=O)O	1.09

biological target: phosphoglycerate mutase (Leishmania major) (UniProt Q4Q090); test: qHTS Validation Assay to Find Inhibitors of Phosphoglycerate Mutase (AID 504548); settings: biochemical enzyme activity; series mostly up to 57.5 µM; activity change, negative = inhibition: at the top concentration;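 further: end-point luminescence from Kinase-GloPlus after the PGAM reaction; on the % scale 0 is the no-effect control and ±100 the full control effect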
Outline: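 L. major PGAM (1.25nM final) was added to substrate buffer and pinned compound, incubated 45 minutes at room temperature, then Kinase-GloPlus added; luminescence read after 10 minutes. Buffer: 100 mM TEA pH 7.6, 5 mM MgCl2, 0.01% Tween-20.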

Chain of phosphoglycerate mutase (Leishmania major) (Q4Q090 1-553): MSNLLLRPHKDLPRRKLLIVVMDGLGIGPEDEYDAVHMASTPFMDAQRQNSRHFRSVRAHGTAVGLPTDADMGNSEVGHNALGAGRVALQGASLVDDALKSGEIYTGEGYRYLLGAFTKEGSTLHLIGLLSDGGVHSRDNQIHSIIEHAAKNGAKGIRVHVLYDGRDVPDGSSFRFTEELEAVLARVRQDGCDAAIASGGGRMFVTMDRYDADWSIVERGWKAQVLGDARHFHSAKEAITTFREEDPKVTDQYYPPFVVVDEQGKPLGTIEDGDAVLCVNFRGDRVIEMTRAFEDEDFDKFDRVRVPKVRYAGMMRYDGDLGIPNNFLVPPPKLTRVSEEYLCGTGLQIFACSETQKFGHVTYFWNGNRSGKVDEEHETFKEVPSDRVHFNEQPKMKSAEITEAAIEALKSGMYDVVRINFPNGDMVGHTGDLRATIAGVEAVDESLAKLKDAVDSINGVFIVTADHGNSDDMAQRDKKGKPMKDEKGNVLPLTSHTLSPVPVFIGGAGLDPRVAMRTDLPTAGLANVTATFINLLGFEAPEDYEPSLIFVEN

Structure (SMILES)	activity change, negative = inhibition [%]
CC(=O)O[C@]1(C(C)=O)CC[C@H]2[C@@H]3C=C(Cl)C4=CC(=O)[C@@H]5C[C@@H]5[C@]4(C)[C@H]3CC[C@@]21C	4.33
CCn1cc(C(=O)O)c(=O)c2ccc(C)nc21	-0.341
CCCCCN(C)CCC(O)(P(=O)(O)O)P(=O)(O)O	-6.1
COc1ccc(Cc2nccc3cc(OC)c(OC)cc23)cc1OC	10.6
CC1(C)CCC2=C(O1)c1ccccc1C(=O)C2=O	15.1
O=C(NCCN1CCOCC1)c1ccc(Cl)cc1	9.99
C[N+](C)(C)CC(=O)O	5.44

biological target: Ubiquitin carboxyl-terminal hydrolase 1 (Homo sapiens) (UniProt O94782); test: Inhibitors of USP1/UAF1: Pilot qHTS (AID 504865); settings: purified USP1/UAF1, Ub-rhodamine cleavage fluorescence; series mostly up to 114 µM; activity change, negative = inhibition: at the top concentration; further: nearly all actives have a fitted effect of over 35% in size; further: potency means the concentration at half of the fitted maximal effect;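 on activity change, negative = inhibition: rhodamine fluorescence freed from ubiquitin-rhodamine substrate followed over time; top concentration of the series differs between compounds; on the % scale 0 is the no-effect control and ±100 the full control effect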
Outline: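 Deubiquitinase activity followed as kinetic rhodamine fluorescence release from 150 nM Ub-Rho. 1 nM USP1/UAF1 with compound, after 15 min room-temperature preincubation, in HEPES pH 7.8 buffer containing TCEP, EDTA, BSA and Tween-20.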

Chain of Ubiquitin carboxyl-terminal hydrolase 1 (Homo sapiens) (O94782 whole entry, looked up): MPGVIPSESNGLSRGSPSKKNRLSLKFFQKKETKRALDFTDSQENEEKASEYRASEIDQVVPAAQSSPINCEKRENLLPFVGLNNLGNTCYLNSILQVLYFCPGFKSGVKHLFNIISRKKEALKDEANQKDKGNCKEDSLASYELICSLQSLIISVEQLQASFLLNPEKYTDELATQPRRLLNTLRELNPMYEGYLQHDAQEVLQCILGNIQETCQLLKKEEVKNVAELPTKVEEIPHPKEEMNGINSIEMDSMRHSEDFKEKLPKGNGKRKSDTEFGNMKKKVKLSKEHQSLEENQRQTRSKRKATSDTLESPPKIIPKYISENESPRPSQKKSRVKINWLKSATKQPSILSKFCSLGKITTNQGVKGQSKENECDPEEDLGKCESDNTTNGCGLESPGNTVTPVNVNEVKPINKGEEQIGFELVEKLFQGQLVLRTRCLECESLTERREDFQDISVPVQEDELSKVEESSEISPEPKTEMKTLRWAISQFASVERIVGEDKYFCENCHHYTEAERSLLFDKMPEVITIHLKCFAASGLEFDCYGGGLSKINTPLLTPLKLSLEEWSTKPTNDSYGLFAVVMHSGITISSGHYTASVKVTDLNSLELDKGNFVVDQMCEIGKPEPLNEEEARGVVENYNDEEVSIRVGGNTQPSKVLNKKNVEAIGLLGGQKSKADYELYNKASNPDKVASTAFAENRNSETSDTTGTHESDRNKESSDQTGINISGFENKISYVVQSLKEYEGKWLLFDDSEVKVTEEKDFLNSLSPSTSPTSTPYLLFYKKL

Structure (SMILES)	activity change, negative = inhibition	Potency
CCOC(=O)O[C@]1(C(=O)OCCl)CC[C@@H]2[C@H]3CCC4=CC(=O)C=C[C@]4(C)[C@@H]3[C@@H](O)C[C@@]21C	-1.74%	
O=c1[nH]cnc2c1ncn2[C@H]1CC[C@@H](CO)O1	-3.85%	
COc1ccc(C2Sc3ccccc3N(CCN(C)C)C(=O)C2OC(C)=O)cc1 (stereo unspecified)	-8.78%	
O=C(O)Cc1cccc2ccccc12	-5.68%	
O=C(O)c1cc(-c2ccccc2)nc2ccccc12	-8.07%	
O=c1cc(-c2ccccc2)oc2cc(O)cc(O)c12	5.48% [at 54.9 µM]	
O=C(O)c1c(Cl)c(Cl)c(Cl)c(Cl)c1-c1c2cc(I)c(=O)c(I)c-2oc2c(I)c(O)c(I)cc12		20 µM (active)
Nc1ncnc2c1ncn2[C@@H]1O[C@@H](CO)[C@H](O)[C@H]1O	-2.54% [at 54.9 µM]	
CC(=O)O[C@]1(C(C)=O)CC[C@H]2[C@@H]3C=C(Cl)C4=CC(=O)[C@@H]5C[C@@H]5[C@]4(C)[C@H]3CC[C@@]21C		inactive
COc1ccc2c3c1OC1C[C@@H](O)C=C[C@@]31CCN(C)C2 (stereo partly specified)		inactive
CCn1cc(C(=O)O)c(=O)c2ccc(C)nc21		inactive
CCCCCN(C)CCC(O)(P(=O)(O)O)P(=O)(O)O		inactive
CC(C)[C@H](CO)Nc1nc(Nc2ccc(C(=O)O)c(Cl)c2)c2ncn(C(C)C)c2n1	-10.3%	
C[C@@H](O)[C@H]1C(=O)N2C(C(=O)O)=C(S[C@@H]3CN[C@H](C(=O)N(C)C)C3)[C@H](C)[C@H]12	-13.9% [at 54.9 µM]	
COc1cc2ncnc(Nc3ccc(F)c(Cl)c3)c2cc1OCCCN1CCOCC1	-10.7%	
CC1(C)O[C@H]2C[C@@H]3[C@H]4CCC5=CC(=O)C=C[C@]5(C)[C@@]4(F)[C@@H](O)C[C@]3(C)[C@]2(C(=O)CO)O1	0.223%	
COCCCCC(=NOCCN)c1ccc(C(F)(F)F)cc1		inactive
CC1(C)CCC2=C(O1)c1ccccc1C(=O)C2=O		5.01 µM (active)
Cc1cnc(C(=O)O)c[n+]1[O-]	-3.24%	
O=C(NCCN1CCOCC1)c1ccc(Cl)cc1		inactive
